# Numbering of substitutions follows the chain as printed. The full ranking holds about 5,800 sequences; the median of “enrichment r” is about 0.54, and the highest 2% start at about 16. The sample holds the highest values, similar sequences and a random draw of the others, so the mix is not that of the screen.
# B1: chr11:101890673:101891278:-|three_prime_utr|ENSG00000187151|control|control|control (ssRNA)
# RNA: GGGAGUUCUACAGUCCGACGAUCGUAAUGCAAGUUCUACAAUGAUAAUAUAUUAAAGAUUUUUAAAAGUUUAUCUUUUCACUUAGUGUUUCAAACAUAUUAGGCAAAAUUUAACUGUAGAUGGCAUUUAGAUGUUAUGAGUUUCAACAGAGGAUUGAGCAUCA
# B2: chr15:49134392:49134529:-|CDS|ENSG00000166200|unk|FALSE|unique (ssRNA)
# RNA: GGGAGUUCUACAGUCCGACGAUCAUAUUUGCUUUCCUAGACUGAUGAUGGAGAAGAUGAUCUGAAAAAAGGUACACAGUUAUUAGAAAUAUAUGCUUUGGAAAUUCAAAUGUACACAGCACAGAAAAAUAACAAAAAACUUAACAACAGAGGAUUGAGCAUCA
# B3: chr9:5123879:5124511:-|three_prime_utr|ENSG00000120210|control|control|control (ssRNA)
# RNA: GGGAGUUCUACAGUCCGACGAUCCUGGUAAAUUGGAUUGCCAUAUGCAGAAGAAUGAAACUGGACCCAUAUUUAUCACCAUAUAGAAAAAUUAACUCGAUCGAUUACAGACUUAAAUGUAAGAUCUGAAACUAGAAAAAUACUCAACAGAGGAUUGAGCAUCA
# B4: chr5:72209348:72209524:+|3pUTR|ENSG00000131711|msi1_unk|FALSE|overlapping (ssRNA)
# RNA: GGGAGUUCUACAGUCCGACGAUCUUAUGUCUUAUAAUCCUGCAUCACUUCUAUCCUAUCCAGUCAUAUCUAAUGUAGAAAAUUAGUUUCCAGUGAAAGUAAUAUGUAGUGCUUUUAUGAUAUUUGUGUGCAAUAUCCCCUCUUCAACAGAGGAUUGAGCAUCA
# B5: chr16:21983864:21984660:-|three_prime_utr|ENSG00000155714|control|control|control (ssRNA)
# RNA: GGGAGUUCUACAGUCCGACGAUCAAAGAAAAUUGAGCUGGCAAAAGAUGAAUCUUUCACAAGCAGUGAUGAUAAUGAAAAUGUAGAUUUAGAUAAAAGACUUCAAUAUUAUAGAUAUCCGUGGUCAACUGUGCAUCACCCUGCCAACAGAGGAUUGAGCAUCA
# B6: chr5:24509697:24509799:-|CDS|ENSG00000040731|unk|FALSE|unique (ssRNA)
# RNA: GGGAGUUCUACAGUCCGACGAUCACUCGACUAUGAGAGCCGAAGACUUUAUACUCUGAAAGUCGAAGCAGAAAACACCCAUGUAGAUCCCCGUUUUUAUUACCUAGGACCAUUUAAAGAUACUACCAUAGUGAAAAUCUCUAUCAACAGAGGAUUGAGCAUCA
# B7: chr17:61865808:61865921:-|3pUTR|ENSG00000108506|unk|FALSE|unique (ssRNA)
# RNA: GGGAGUUCUACAGUCCGACGAUCUUCUAUGAGAAUGAGUUUGUAGCUGUUUCAAAUCAUGAAGUGCAUAGUAUCACAUGUGAUAGAAUAUUUAUAACUUUUUAUUAGAUGCUUAAUGUUCAAUUAAGUAAUUUUGAUGUGAAACAACAGAGGAUUGAGCAUCA
# B8: chr2:99394746:99394872:+|CDS|ENSG00000158417|unk|FALSE|unique (ssRNA)
# RNA: GGGAGUUCUACAGUCCGACGAUCGAUGUGAGAAUUGAACGAGAUGCACAAGAAAUGGCUGAUAGUUUAGGAGUUAGAAUUUUUAGUGCAGAAAUUAUUUAUCAUUUAUUUGAUGCCUUUACAAAAUAUAGACAAGACUACAAGCAACAGAGGAUUGAGCAUCA
# B9: chr2:99394746:99394872:+|CDS|ENSG00000158417|unk|total|mutant (ssRNA)
# RNA: B8 RNA with U62C, A63C, U67C, A68C, U74C, A75C, U83C, A84C, U128C, A129C
# B10: ENSG00000176244:stop:overlap|stop_codon|ENSG00000176244|stop_codon|NA|stop_codon (ssRNA)
# RNA: GGGAGUUCUACAGUCCGACGAUCAAGAUGCGACGAGUGCCUAUAUUUCUAAAGCAAAGGAGCUGAUAGAAAAAUACGGAAUUUAGAAUACAGCAUAUGAGGAAUUUUUCCUUUUGAAGACUUCCAAAUGCUAUCAUGACCUAACAACAGAGGAUUGAGCAUCA
# B11: chr5:72209348:72209524:+|3pUTR|ENSG00000131711|msi1_unk|total|mutant (ssRNA)
# RNA: B4 RNA with U75C, A76C, U83C, A84C, U106C, A107C
# B12: chr17:37686430:37687371:-|three_prime_utr|ENSG00000275410|control|control|control (ssRNA)
# RNA: GGGAGUUCUACAGUCCGACGAUCUGCAAUUUCCCCUCUGUGUCCUCUCCCCUCUGCCCUGUAUAUAAUACUAAAGUGUCUAUUAGUUUUCUUUGUAAAGGUCAGAGUCAAAAUUUCAAAAGUGAUCUGUCCCCUCUCCCCUCACAACAGAGGAUUGAGCAUCA
# B13: chr11:118751385:118751486:-|3pUTR|ENSG00000110367|msi1|FALSE|unique (ssRNA)
# RNA: GGGAGUUCUACAGUCCGACGAUCUUGAAGUCUCUUCCCUUUCUACCCAGUACUCGAGCCCAGGGCUAGAAGUUGAAACUCACUAGUAAUGUUAAACACCAUUUUUUUUUUCUUUUUGGGGAGGAGUUGAUAUGCAACUGCAGUCAACAGAGGAUUGAGCAUCA
# B14: chr4:173322470:173322571:+|3pUTR|ENSG00000109586|msi1|total|mutant (ssRNA)
# RNA: GGGAGUUCUACAGUCCGACGAUCUGCCGCAUUCACUCCCUUACCUACUGGCAUUCCCAGUGCCCUCUGUCCAUACCUACUUCCCGGAUUGCAAAGGAGUCUUCCAACCCGAGAAAAAUUGUCCACUGACAUUUGGGAUUUACUCAACAGAGGAUUGAGCAUCA
# Target: MSI1 full-length (mouse, UniProt Q61474 1-362)
# Assay: nsRBNS (natural sequence RNA bind-n-seq); RBNS binding buffer (assumed for nsRBNS): 25 mM Tris pH 7.5, 150 mM KCl, 3 mM MgCl2, 0.01% Triton X-100, 500 ug/ml BSA, 20 U/ml SUPERase-In, 4 C; UNK is unkempt and MSI1 is Musashi-1; names of the RNAs are library labels; protein concentration not given here; high values mean tight binding
# Chain of MSI1 full-length (Q61474 whole entry): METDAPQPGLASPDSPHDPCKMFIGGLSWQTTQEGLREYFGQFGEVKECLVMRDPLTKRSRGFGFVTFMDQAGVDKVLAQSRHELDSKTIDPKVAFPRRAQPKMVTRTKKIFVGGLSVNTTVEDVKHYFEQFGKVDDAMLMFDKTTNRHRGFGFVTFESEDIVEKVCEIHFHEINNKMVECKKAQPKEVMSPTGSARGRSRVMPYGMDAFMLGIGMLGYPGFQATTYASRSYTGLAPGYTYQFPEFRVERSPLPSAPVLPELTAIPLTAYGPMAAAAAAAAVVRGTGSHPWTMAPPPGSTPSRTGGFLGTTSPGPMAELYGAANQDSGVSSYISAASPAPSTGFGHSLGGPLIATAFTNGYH
row,Binder,binding signal
1,B1,3.72 enrichment R
2,B2,0.819 enrichment R
3,B3,19.7 enrichment R
4,B4,22.2 enrichment R
5,B5,43.6 enrichment R
6,B6,3.85 enrichment R
7,B7,5.16 enrichment R
8,B8,35 enrichment R
9,B9,0.374 enrichment R
10,B10,0.512 enrichment R
11,B11,0.64 enrichment R
12,B12,0.979 enrichment R
13,B13,1.4 enrichment R
14,B14,0.767 enrichment R

# From publication PMC12136788
